In PubChem BioAssay one finds fold change and cell count data, which are given here for 33 compounds.

The experiment can be described thus: sensitizers of A549 cells to miR-34 induction, primary screen, imaging, A549 dox-inducible miR-34, nuclei and caspase counts (AID 1347080). Further: test concentration not given here. The settings on record: A549 miR-34 inducible, Hoechst nuclei count, 48 h.
[1] abbreviates: stronger effect = lower value, cell number ratio, induced over uninduced.
Setting [2] is: measured here: relative caspase fold change +Dox/-Dox.
[3] abbreviates: measured here: total cells with miR-34 induction, stronger effect = lower value.
Where [4] appears, read: measured here: total cells without miR-34 induction.

Several values for one entry are separate records, joined by “and”; a condition that tells them apart may be missing. Equal entries are not always repeated. Activity calls are given as the source filed them.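 How the source made its calls: active means compounds whose cell count with miR-34 switched on is under 0.7 times the count with it off; inactive means the rest.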

As for `O=C(O)CCC/C=C\C[C@@H]1[C@@H](/C=C/[C@H](O)CCc2ccccc2)[C@H](O)C[C@@H]1O`, the fold change is 0.915 (inactive) under setting [1] and 1.56 under setting [2]. The cell count under setting [3] was 5340 and the cell count under setting [4] turned out to be 5830.
The like results for `CCCCCC1OC(O)CC1SC[C@H](NC(C)=O)C(=O)O` (some centres not stated) were, in that order, 0.93 (inactive), 1.14, 5580 and 6010.
On to `C[C@@H](O)CCC[C@H](O)/C=C/C1=C(C/C=C\CCCC(=O)O)C(=O)CC1`, for which the fold change under setting [1] was 0.915 (inactive) and the fold change under setting [2] was 1.31. Further, the cell count runs as follows: under setting [3], 5730; under setting [4], 6260.
The like results for `O=C(O)COc1ccc(C(=O)c2cccs2)c(Cl)c1Cl` were, in that order, 0.964 (inactive), 0.701, 5800 and 6010.
For `CC/C=C\C/C=C\C/C=C\C/C=C\CCCCC(=O)OC`, in that order: 0.976 (inactive), 1.08, 5040 and 5160.
The like results for `CC(C)(C)C(=O)Nc1ccccc1` were, in that order, 0.896 (inactive), 1.18, 5080 and 5670.
`COc1ccc2c(c1)c(CC(=O)SC[C@H](NC(C)=O)C(=O)OCCCCO[N+](=O)[O-])c(C)n2C(=O)c1ccc(Cl)cc1`: the fold change was 1.08 (inactive) under setting [1] and 0.702 under setting [2]. Besides, the cell count was 6270 under setting [3] and 5810 under setting [4].
For the compound `CC(C)CCCCCCC/C=C/C(=O)O`, the fold change was 0.859 (inactive) under setting [1] and 0.582 under setting [2]. Moreover, the cell count under setting [3] is 5080 and the cell count under setting [4] was 5910.
For `[O-]/[N+](=N/O[C@@H]1O[C@H](CO)[C@H](O)[C@H](O)[C@H]1O)N1CCCC1`, in that order: 0.904 (inactive), 0.427, 6560 and 7260.
The like results for `CCCCC[C@H](O)/C=C/[C@H]1C2CC(CO2)[C@@H]1C/C=C/CCCC(=O)O` (some centres not stated) were, in that order, 1 (inactive), 1.25, 6110 and 6090.
The like results for `CCCCC[C@H](O)/C=C/[C@H]1CC[C@@H](O)[C@@H]1C/C=C\CCCC(=O)O` were, in that order, 0.973 (inactive), 1.34, 5950 and 6110.
On to `C=C(C)[C@@H]1CCC(C)=C[C@H]1c1c(O)cc(C)cc1O`, for which the fold change is, setting by setting: under setting [1], 0.94 (inactive); under setting [2], 1.01. Moreover, the cell count under setting [3] amounted to 5290 and the cell count under setting [4] was found to be 5630.
For `CCCCC(C)(C)[C@H](O)/C=C/[C@@H]1[C@@H](C/C=C\CCCC(=O)O)[C@@H](O)C[C@H]1O`, in that order: 0.98 (inactive), 1.24, 5690 and 5800.
The like results for `CCCCC/C=C\C/C=C\CC/C=C\CCCC(=O)OCC` were, in that order, 1.04 (inactive), 1.09, 5570 and 5390.
For `CO[C@H]1CC(O[C@@H]2/C(C)=C/C[C@@H]3C[C@@H](C[C@]4(C=C[C@H](C)[C@@H](C5CCCCC5)O4)O3)OC(=O)[C@@H]3C=C(C)[C@@H](O)[C@H]4OC/C(=C\C=C\[C@@H]2C)[C@]43O)O[C@@H](C)C1O[C@H]1C[C@H](OC)[C@@H](O)[C@H](C)O1` (some centres not stated), in that order: 0.703 (inactive), 1.24, 405 and 576.
`O=C1O/C(=C/Br)CC[C@H]1c1cccc2ccccc12`: the fold change by setting is: under setting [1], 1.14 (inactive); under setting [2], 0.781. Also, the cell count is, setting by setting: under setting [3], 3970; under setting [4], 3470.
Consider `NC1=NC(=O)/C(=C/c2ccc(O)cc2)S1`, for which the fold change is, setting by setting: under setting [1], 1.06 (inactive); under setting [2], 1.49. For the same compound, the cell count runs as follows: under setting [3], 6100; under setting [4], 5780.
The like results for `CCNC(=O)CCC/C=C\C[C@@H]1[C@@H](CC[C@@H](O)CCc2ccccc2)[C@H](O)C[C@@H]1O` were, in that order, 0.901 (inactive), 1.65, 5780 and 6420.
For `CCCCCCCCCCCC(=O)O`, in that order: 1.01 (inactive), 1.12, 5910 and 5870.
The like results for `CCCC/C=C/C=C/C=C\CCCCCCCC(=O)OC` were, in that order, 0.701 (inactive), 0.864, 3920 and 5590.
In the case of `CCCCC/C=C\C=C\C(O)CCCCCCCC(=O)OC[C@@H](COC(=O)CCCCCCC/C=C\C=C\C(O)CCCCC)OC(=O)CCCCCCC/C=C\C=C\C(O)CCCCC` (some centres not stated), the fold change reads like this: under setting [1], 1.03 (inactive); under setting [2], 1.09. Besides, the cell count was 5890 under setting [3] and 5740 under setting [4].
`CCCCC/C=C/C=C1/C(=O)C[C@H](O)[C@@H]1C/C=C\CCCC(=O)O`: the fold change under setting [1] is 1.04 (inactive) and the fold change under setting [2] came to 1.03. The cell count runs as follows: under setting [3], 6090; under setting [4], 5880.
The like results for `CCCCCCCOC(=O)Cc1c(C)n(C(=O)c2ccc(Cl)cc2)c2ccc(OC)cc12` were, in that order, 0.949 (inactive), 0.801, 6160 and 6490.
Take `CCCCCCCCCCCC(=O)CC(=O)N[C@H]1CCOC1=O`: the fold change is 1.1 (inactive) under setting [1] and 1.72 under setting [2]. Besides, the cell count runs as follows: under setting [3], 6190; under setting [4], 5610.
For `CCCCCCCCCCCCCCCCOC[C@H](COP(=O)([O-])OCC[N+](C)(C)C)OC`, in that order: 0.789 (inactive), 1.27, 5780 and 7330.
For `CCCCC/C=C\C/C=C\C/C=C\C/C=C\CCCCNC(=O)c1ccc(O)cc1`, in that order: 0.937 (inactive), 0.908, 5740 and 6120.
With `O=P(O)(O)O[C@H]1[C@@H](O)[C@H](O)[C@@H](OP(=O)(O)O)[C@H](OP(=O)(O)O)[C@H]1O`, the fold change is 0.877 (inactive) under setting [1] and 1.8 under setting [2]. Also, the cell count under setting [3] amounted to 5820 and the cell count under setting [4] came out at 6630.
`CCCCC[C@H](O)/C=C/[C@H]1[C@H](O)CC(=O)[C@@H]1C/C=C/CCCC(=O)O`: the fold change is 0.972 (inactive) under setting [1] and 1.22 under setting [2]. Besides, the cell count under setting [3] was determined as 5510 and the cell count under setting [4] worked out at 5670.
The like results for `CCCCCCCCNC(=O)Cc1c(C)n(C(=O)c2ccc(Cl)cc2)c2ccc(OC)cc12` were, in that order, 1.03 (inactive), 0.978, 5650 and 5490.
On to `CN(C)CCCCCCOc1ccc(-n2ccnc2)cc1`, for which the fold change reads like this: under setting [1], 1.01 (inactive); under setting [2], 0.915 and 0.806. For the same compound, the cell count was 5270 and 6380 under setting [3]; 5240 and 6330 under setting [4].
`CCCCCCCCCCCCCCCC(=O)NC(C)C`: the fold change runs as follows: under setting [1], 1.13 (inactive); under setting [2], 0.996. Besides, the cell count amounted to 6190 under setting [3] and 5500 under setting [4].
For `CCCCC[C@@H](O)/C=C/[C@H]1C(=O)C[C@H](O)[C@@H]1C/C=C\CCCC(=O)O`, in that order: 0.996 (inactive), 1.65, 6010 and 6040.
For `CCCc1oc(CCC(=O)O)c(C(=O)O)c1C`, in that order: 0.885 (inactive), 0.896, 5170 and 5840.
